The results in this text go back to the supplement of paper PMC7156485.

Each structure is given as a SMILES string. ± gives the standard deviation of the averaged measurements.

Conditions in all cases: concentration: 10 µM; 24 h
Experiment [1] has as its system HCC1569. In words: cell number relative to DMSO (% of DMSO); higher = more cells (less growth inhibition / toxicity). The method in brief:
(§1)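 HCC1569 and TDF cells (800 per well, 384-well plates, RPMI with 10% FBS) were treated with compounds at 10 µM for 24 h at 37 °C, in triplicate. Cells were fixed in 3.7% formaldehyde and stained with a rabbit anti-H1.0 antibody, an AlexaFluor 647 secondary and DAPI; six fields per well were imaged at ×10. H1.0 nuclear intensity or cell number is expressed as percent of the plate DMSO control, taking the median of replicates. HCC1569 values were smoothed for positional effects.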

The test system of experiment [2] is TDF. Described as above. The gist of the method: as §1
Experiment [3] relates to TDF. In words: H1.0 immunofluorescence intensity relative to DMSO (% of DMSO); higher = stronger H1.0 induction, active = 120 or more. The gist of the method: as §1
Experiment [4] deals with HCC1569. Put plainly: H1.0 immunofluorescence intensity relative to DMSO (% of DMSO); higher = stronger H1.0 induction, active = 140 or more. The method in brief:
as §1
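For H1.0 immunofluorescence intensity relative to DMSO in this document: TDF is a line of transformed human dermal fibroblasts of mesenchymal origin.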
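For cell number relative to DMSO in this document: TDF denotes transformed human dermal fibroblasts of mesenchymal origin.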

Regarding `CC(C)C(CO)Nc1nc(Nc2ccc(C(=O)O)c(Cl)c2)c2ncn(C(C)C)c2n1` (stereo not drawn) [Purvalanol B], the cell number in the experiment with HCC1569 [1] came to 101; in the experiment on TDF [2], 110. The H1.0 immunofluorescence intensity in the experiment with TDF [3] is 93.1 (inactive); in the experiment on HCC1569 [4], 98.7 (inactive).
The matching figures for `COc1ccc(C2CC(=O)c3c(O)cc(OC4OC(CO)C(O)C(O)C4OC4OC(C)C(O)C(O)C4O)cc3O2)cc1O` (stereo not drawn) [Neohesperidin]: 99.8, 104, 107 (inactive) and 96.3 (inactive).
In the case of `O=C1CCCC(=O)C1C(=O)c1ccc(C(F)(F)F)cc1[N+](=O)[O-]` [2-[2-nitro-4-(trifluoromethyl)benzoyl]-1,3-cyclohexanedione], the cell number was found to be 96.1 with HCC1569 [1] and 104 in the experiment with TDF [2]. The H1.0 immunofluorescence intensity is 99.8 (inactive) in the experiment with TDF [3] and 101 (inactive) in the experiment with HCC1569 [4].
The matching figures for `CCC(CCC(C)C1CCC2C3CC=C4CC(O)CCC4(C)C3CCC12C)C(C)C` (stereo not drawn): 99.8, 92.5, 105 (inactive) and 90.6 (inactive).
Regarding `O=C(Nc1ccc(-c2cn[nH]c2)cc1)C1COc2ccccc2O1` (stereo not drawn) [Rho Kinase Inhibitor V], the figures for the cell number with HCC1569 [1] and in the experiment with TDF [2] were 107 and 109, respectively. For the same compound, the H1.0 immunofluorescence intensity with TDF [3] was 87.7 (inactive); in the experiment on HCC1569 [4], 101 (inactive).
The matching figures for `COc1ccc(C2Sc3ccccc3N(CCN(C)C)C(=O)C2OC(C)=O)cc1` (stereo not drawn) [Diltiazem]: 104, 107, 92 (inactive) and 101 (inactive).
The matching figures for `C=C1C(=CC=C2CCCC3(C)C2CCC3C(C)CCCC(C)(C)O)CC(O)CC1O` (stereo not drawn) [Calcitriol]: 102, 100, 98.2 (inactive) and 112 (inactive).
Take `CCOc1ccc2ccc(=O)oc2c1` [7-ethoxy-2H-chromen-2-one]: the cell number in the experiment with HCC1569 [1] amounted to 99.7; with TDF [2], 108. Further, the H1.0 immunofluorescence intensity in the experiment on TDF [3] is 93.7 (inactive); with HCC1569 [4] it was 103 (inactive).
The matching figures for `CN(C)CCCN1c2ccccc2Sc2ccc(Cl)cc21.Cl` [Chlorpromazine.HCl]: 96.5, 99.7, 106 (inactive) and 113 (inactive).
For `CC1OC(OC2C(Oc3cc(O)c4c(=O)cc(-c5ccc(O)cc5)oc4c3)OC(CO)C(O)C2O)C(O)C(O)C1O` (stereo not drawn) [Rhoifolin], in that order: 102, 112, 88.4 (inactive) and 89.9 (inactive).
For `COC1(C2=NCCN2)COc2ccccc2O1.Cl` (stereo not drawn), in that order: 104, 108, 89.4 (inactive) and 102 (inactive).
Take `O=C(C=Cc1ccc(O)cc1)CC(=O)C=Cc1ccc(O)cc1` [bis-demethoxycurcumin]: the results for the cell number with HCC1569 [1] and with TDF [2] were 82.7 and 98.6, respectively. In addition, the H1.0 immunofluorescence intensity with TDF [3] is 92.7 (inactive); in the experiment on HCC1569 [4] it was 104 (inactive).
As to `CNCCCC12CCC(c3ccccc31)c1ccccc12.Cl` [Maprotiline hydrochloride], the cell number in the experiment with HCC1569 [1] amounted to 97.8; in the experiment on TDF [2] it was 102. Moreover, the H1.0 immunofluorescence intensity in the experiment with TDF [3] was 106 (inactive); with HCC1569 [4], 99.1 (inactive).
Take `COc1cc2c(c(OC)c1OC)-c1c(cc3c(c1OC)OCO3)CC(C)C(C)(O)C2OC(=O)c1ccccc1` (stereo not drawn) [Schisantherin A]: the cell number in the experiment with HCC1569 [1] is 106; in the experiment with TDF [2] it was 95. Further, the H1.0 immunofluorescence intensity was 98.5 (inactive) in the experiment on TDF [3] and 97.7 (inactive) in the experiment with HCC1569 [4].
The matching figures for `O=C1c2ccccc2-[n+]2ccc3c([nH]c4ccccc43)c21.[Cl-]` [Fascaplysin, Synthetic]: 49.8, 6.76, 182 (active) and 60.9 (inactive).
The matching figures for `CC(C)(C)NCC(O)c1cc(O)cc(O)c1.CC(C)(C)NCC(O)c1cc(O)cc(O)c1.O=S(=O)(O)O` (stereo not drawn) [Terbutaline hemisulfate]: 106, 105, 92.8 (inactive) and 97 (inactive).
The matching figures for `COc1ccc(COc2ccc(Cc3cnc(N)nc3N)cc2OC)cc1` [cFMS Receptor Tyrosine Kinase Inhibitor]: 100, 93.7, 98.1 (inactive) and 130 (inactive).
Regarding `CC(C)OC(=O)C(C)(C)Oc1ccc(C(=O)c2ccc(Cl)cc2)cc1` [Fenofibrate], the cell number with HCC1569 [1] came to 99.6 ± 2.2; with TDF [2] it was 106.6 ± 0.69. Moreover, the H1.0 immunofluorescence intensity with TDF [3] is 95 (inactive); in the experiment with HCC1569 [4], 109 (inactive).
Consider `CC(C)(CCCCCCCCCCC(C)(C)CC(=O)O)CC(=O)O` [3,3,14,14-tetramethylhexadecanedioic acid], for which the values for the cell number with HCC1569 [1] and with TDF [2] were 102 and 97.7, respectively. For the same compound, the H1.0 immunofluorescence intensity in the experiment on TDF [3] was 96.6 (inactive); in the experiment on HCC1569 [4], 93.7 (inactive).
For `Cc1[nH]ccc2c1[nH]c1cc(=O)ccc12.Cl.O.O`, in that order: 94, 94.7, 97.1 (inactive) and 94.2 (inactive).
The matching figures for `CNc1ncnc2c1ncn2C1CC(OP(=O)([O-])O)C(COP(=O)([O-])O)O1.[NH4+].[NH4+]` (stereo not drawn): 104, 100, 95 (inactive) and 92.4 (inactive).
For `O=c1cc(-c2ccc(O)cc2)oc2c(C3OC(CO)C(O)C(O)C3O)c(O)cc(O)c12` (stereo not drawn) [Vitexin], in that order: 101, 100, 99.5 (inactive) and 85.1 (inactive).
